Most compounds without a hit are left out; they make up all but 7.9% or so of the library.
HCMV inh: human cytomegalovirus inhibition. hit rate 4.5% among 410,000. activity change, negative = inhibition, % at 57.5 µM. HFF cells, HCMV-luciferase reporter, 72 h; stronger effect = lower value; in the data active = activity change below about -60%; inconclusive = no clear call, values can overlap the other calls; inactive = above about -39%
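After 16 h attachment at 37C, HFF cells received test compound and HCMV-luciferase (1 PFU/cell); reporter luminescence read 72 h later, data normalized against buffer-only and known inhibitor Salinomycin.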
MARV entry inh: Marburg virus entry inhibition | Marburg virus pseudotyped entry inhibition, cell reporter | Potency, µM (doses to about 37.8 µM), for the others: at the highest dose activity change, negative = inhibition, usual class: inhibitors | AID 540276 | hit rate 1.8% among 300,000; calls by dose curve; tested in HEK293 cells; also: potency is read from the fitted curve at half-maximal effect
Lassa entry inh: Lassa virus entry inhibition; Potency, µM (titrated, usually from 37.9 µM), inactives show at the top dose activity change, negative = inhibition, usual class: inhibitors; hit rate 1.2% among 300,000; Lassa virus pseudotype entry inhibition, cell reporter; AID 540256; calls by dose curve; tested in HEK293 cells; also: potency is read from the fitted curve at half-maximal effect; nearly all actives have a fitted effect of over 50% in size
HCV inh: inhibitors of hepatitis C virus infection; hit rate 3.4% among 340,000; Potency, µM (highest dose often 41.8 µM), inactives show top-dose activity change, negative = inhibition, actives largely listed as inhibitors; Huh7.5.1 HCVcc-Cre infection, luciferase reporter, 44 h; active = well fitted inhibition curve with a large enough effect; inconclusive = small, poorly fitted or top-dose-only effect, or another doubt; inactive = no such curve, though single readings can be large or run the other way; also: potency is read from the fitted curve at half-maximal effect
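Seed cells (1,000/well) for 4 h; treat with compound and infect with HCVcc-Cre, moi about 0.5. Incubate 44 h, then detect luciferase activity.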
FMDV antiviral: blocks foot and mouth disease virus; Potency, µM (top dose mostly 57.9 µM), without a hit: at the highest dose activity change, negative = inhibition, hits mostly inhibitors; FMDV antiviral cell-based qHTS; hit rate 1.2% among 410,000; AID 1159524; calls by dose curve; tested in HEK293T cells; also: read-out not given here; potency is read from the fitted curve at half-maximal effect; nearly all actives have a fitted effect of over 45% in size
* = called active by the depositor; ? = inconclusive; / = no result given; [ ] = dose if it differs, or a comment. % is scaled to controls: 0 for no effect and ±100 for the full control effect.

SMILES | HCMV inh | MARV entry inh | Lassa entry inh | HCV inh | FMDV antiviral
CC(O)CNCCNCc1c(OCc2ccccc2)ccc2ccccc12 (stereo not given) | -38 | ? | 9.2µM* | ? | /
CC1CN(C(=O)N2CCC(C(=O)NCCCc3ccccc3)CC2)c2ccccc2O1 (stereo not given) | -2 | / | 12%[46.1 µM] | / | -3%
COc1ccc(CNC(=O)CSc2nnc3c(n2)[nH]c2ccc(F)cc23)cc1 | -71* | 4%[46.1 µM] | 19% | -7% | -10%
CC(C)(C)OC(=O)NCC(=O)Oc1cc2oc(=O)cc(-c3ccccc3)c2cc1Cl | -76* | 2% | 7% | 26% | -20%
Cc1cc(C=O)sc1[B-](F)(F)F | -17 | / | / | 26% | -11%
COc1ccc(N=C2NN=C(c3ccc4c(c3)OCCO4)CS2)cc1 | 5 | 1% | -13% | ? | 2%
CC(NC(=O)CNC(=O)c1ccccc1Br)c1cccs1 (stereo not given) | -2 | 1%[46.1 µM] | 4% | 6% | 48%
COc1cc(OC)cc(-n2c(=O)c3ccccc3n(Cc3ccccc3C#N)c2=O)c1 | 1 | ? | -4%[46.1 µM] | / | -4%
CC(C)c1ccc(NC(=O)c2ccc3oc(=O)c(S(=O)(=O)c4ccc(F)cc4)cc3c2)cc1 | 71 | ? | 26%[46.1 µM] | / | ?
O=C(c1cnn2c1NC(c1ccco1)CC2C(F)(F)F)N1CCN(c2cccc(Cl)c2)CC1 (stereo not given) | -22 | ? | 13µM* | 10µM* | ?
CN(C(=O)Cn1ncc2c1-c1ccccc1OC2)c1ccc(Br)cc1 | -16 | 2%[46.1 µM] | / | / | -11%
O=c1[nH]c2ccccc2cc1CN(Cc1ccco1)S(=O)(=O)c1ccccc1 | -36 | ? | -6% | -10% | ?
O=C(CSC(=S)N1CCOCC1)N1N=CCC1c1ccccc1 (stereo not given) | -6 | -7% | 4% | -1% | 15%
O=C(CCN1C(=O)/C(=C/c2ccccc2)SC1=S)N1CCCCCC1 | -97* | -11%[46.1 µM] | ? | ? | -26%
CCCN1C(=O)c2ccccc2CC1(C)C(=O)NC1CCCCC1 (stereo not given) | -8 | 5%[46.1 µM] | / | / | -15%
Cc1cc2c(cc(C(=O)OCC(=O)NCc3cccs3)n2C(C)C)o1 | / | ? | 9.2µM* | ? | /
CCn1c(=NC(=O)c2ccc3c(c2)OCCO3)sc2c(C)ccc(OC)c21 | -16 | / | 15%[46.1 µM] | / | ?
CCCCNC(=O)N1CCCN(c2ccc(C#N)cn2)CC1 | -65* | -5% | / | 7% | 5%
Cc1cc(C(=O)N2CCOCC2)c(C)o1 | -99* | 17%[46.1 µM] | 6%[46.1 µM] | 11% | -8%
Cc1ccc(Nc2nc(NCc3ccccc3)nc3ccsc23)c(C)c1 | -62* | / | / | / | ?
Cc1ccc(NC(=S)N2CCC(c3nc4ccccc4s3)CC2)cc1C | -90* | -14% | ? | -33% | /
COc1ccccc1NC(=O)c1cc2c(-c3ccccc3)nn(-c3ccccc3)c2s1 | -61* | 16%[46.1 µM] | -20%[46.1 µM] | / | -22%
COc1ccc(C(NCC(=O)NC(C)c2ccc(Cl)cc2)c2ccccc2)cc1 (stereo not given) | 15 | / | / | 11µM* | -19%
CCC(Sc1nc2ccccc2s1)C(=O)Nc1cc(C)on1 (stereo not given) | 9 | -21% | 2% | -22% | -20%
Cc1c(Cl)cccc1NC(=S)Nc1ccccn1 | 30 | ? | / | -17% | 10%
SMILES | HCMV inh | MARV entry inh | Lassa entry inh | HCV inh | FMDV antiviral
COC(=O)C/C=C/C(C)C(OC)c1ccccc1Br (stereo not given) | / | -11%[14.2 µM] | / | / | /
O=C(Nc1ccc(C(=O)N2CCOCC2)cc1)c1cc(-c2cccnc2)nc2ccc(Br)cc12 | -107* | ? | ? | ? | ?
Cc1ccc(-c2nc(C(Cl)Cl)c3ccccc3n2)cc1 | -8 | / | / | 3.5µM* | 39%
C#CCOc1nc2c(c(=O)n(C)c(=O)n2C)n1Cc1ccccc1 | -39 | / | / | 13µM* | ?
CC(C)C(=O)N1CCC[C@@H]1c1noc2ccccc12 | -15 | / | / | / | /
C=CCC[C@H](Cc1ccc(F)cc1)C(=O)OC[C@H](Cc1c[nH]c2ccccc12)NC(=O)[C@@H](CC=C)CC(=O)N(CCO)Cc1ccccc1 | 81 | / | / | ? | 40µM*
